In PubChem BioAssay (EPA / NIEHS):
Where “and” joins values, the source holds several entries; their conditions need not be identical. Equal entries are not always repeated. Records with an inconclusive call do not appear. Calls of active or inactive are those of the source. The calls were made as follows, unless noted: active = hit-call score of the fitted dose curve at least 0.9, where 1 is the maximum; inactive = score below 0.9.

How the values were obtained:
[1] = ATG_PBREM_CIS: Attagene CIS-FACTORIAL HepG2 Assay for human Phenobarbital-responsive Enhancer Module (PBREM) (AID 2282955); details: HepG2 PBREM cis-reporter, Attagene multiplexed transcription; actives raise or lower the signal
How it was run: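 Fluorescence of labelled reporter cDNA fragments, resolved by capillary electrophoresis, gives mRNA induction in transfected HepG2 cells treated for 24 h; DMSO serves as negative control and baseline.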

[2] = molecular target: Paired box protein Pax-6 (Homo sapiens) (UniProt P26367); experiment: ATG_Pax6_CIS: Attagene CIS-FACTORIAL HepG2 Assay for human Paired Box 6 (PAX6) (AID 2282956); details: HepG2 CIS-FACTORIAL PAX6 reporter transcription, RNA readout; actives raise or lower the signal
How it was run: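 Read-out is reporter transcript level, measured by RT-PCR with fluorescent primer extension and capillary electrophoresis after 24 h dosing of transfected HepG2 cells. Activity in either direction fitted relative to DMSO control.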

[3] = ATG_PXRE_CIS: Attagene CIS-FACTORIAL HepG2 Assay for human Pregnane X Receptor Element (PXRE) (AID 2282957); details: HepG2 Attagene CIS-FACTORIAL PXRE reporter, mRNA; actives raise or lower the signal
How it was run: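 Fluorescent capillary electrophoresis of amplified reporter cDNA gave the signal, collected 24 h after dosing HepG2 cells that held transfected cis-element reporter constructs.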

[4] = ATG_PPRE_CIS: Attagene CIS-FACTORIAL HepG2 Assay for human Peroxisome Proliferator-activated Response Element (PPRE) (AID 2282958); details: HepG2 PPRE cis-element reporter, Attagene transcription factor profiling; actives raise or lower the signal
How it was run: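 Cells are first transfected transiently with the multiplexed reporter library, then dosed for 24 h. Total RNA is reverse-transcribed, amplified, fluorescently end-labeled and HpaI-cut before capillary electrophoresis; activity is fitted bidirectionally against DMSO controls.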

[5] = ATG_RORE_CIS: Attagene CIS-FACTORIAL HepG2 Assay for human RAR-related Orphan Receptor Element (RORE) (AID 2282959); details: HepG2 Attagene cis-factorial RORE reporter, mRNA; actives raise or lower the signal
How it was run: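 Cells were HepG2 carrying transfected cis-regulated reporter constructs, dosed for 24 hours. Total RNA was reverse-transcribed and reporter cDNA amplified, fluorescently labeled and sized by capillary electrophoresis. Activity was fitted bidirectionally relative to DMSO.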

[6] = molecular target: Transcription factor Sp1 (Homo sapiens) (UniProt P08047); experiment: ATG_Sp1_CIS: Attagene CIS-FACTORIAL HepG2 Assay for human Specificity Protein 1 (Sp1) (AID 2282961); details: HepG2 Sp1 cis-reporter transcription, actives raise or lower the signal
How it was run: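 Endogenous Sp1 activity was gauged in human liver HepG2 cells bearing transfected reporter units under a cis-regulating promoter. After 24 h dosing, reporter mRNA was quantified by RT-PCR with capillary electrophoresis, and activity fitted bidirectionally versus DMSO.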

[7] = ATG_SREBP_CIS: Attagene CIS-FACTORIAL HepG2 Assay for human Sterol Regulatory Element Binding (SREBP) (AID 2282962); details: HepG2 Attagene cis-factorial SREBP reporter, mRNA; actives raise or lower the signal
How it was run: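 Endogenous SREBP activity read as cis-element-driven reporter transcript in transiently transfected HepG2, 24 h post-dosing; quantified via RT-PCR plus capillary electrophoresis of fluorescent fragments. Gain or loss of signal fitted relative to DMSO baseline.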

[8] = molecular target: Signal transducer and activator of transcription 3 (Homo sapiens) (UniProt P40763); experiment: ATG_STAT3_CIS: Attagene CIS-FACTORIAL HepG2 Assay for human Signal Transducer and Activator of Transcription 3 (STAT3) (AID 2282963); details: HepG2, Attagene cis-factorial STAT3 reporter transcription; actives raise or lower the signal
How it was run: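 Uses human liver HepG2 transiently carrying cis-regulated reporter transcription units. Following 24 h dosing, reporter mRNA induction was detected by RT-PCR and capillary electrophoresis, analysed bidirectionally versus DMSO.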

[9] = ATG_TA_CIS: Attagene CIS-FACTORIAL HepG2 Assay for human TA Basal Promoter (AID 2282964); details: HepG2 Attagene CIS-factorial TA basal promoter reporter; actives raise or lower the signal
How it was run: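 HepG2 cells transiently transfected with multiplexed cis-promoter reporter units, dosed 24 h. Reporter mRNA measured by RT-PCR, 6-FAM labelling, HpaI digestion and capillary electrophoresis; bidirectional fit versus DMSO baseline, serving as background control.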

[10] = ATG_TCF_b_cat_CIS: Attagene CIS-FACTORIAL HepG2 Assay for human T-Cell-Factor with beta-catenin (TCF/b-cat) (AID 2282965); details: HepG2 TCF/beta-catenin cis-reporter transcription, actives raise or lower the signal
How it was run: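 In this cis-format system, transfected HepG2 cells report endogenous transcription factor activity. Readout after 24 h exposure is reporter transcript abundance from RT-PCR and capillary electrophoresis, analysed for gain or loss of signal versus DMSO.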

[11] = ATG_TAL_CIS: Attagene CIS-FACTORIAL HepG2 Assay for human TAL Basal Promoter (AID 2282966); details: HepG2 Attagene cis-factorial TAL promoter reporter; actives raise or lower the signal;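 also: background control endpoint measuring basal TAL promoter reporter mRNA not a specific factor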
How it was run: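 Transiently transfected HepG2 (cis-regulated reporter units), 24 h treatment, mRNA read by fluorescent CE after RT-PCR; bidirectional fit, DMSO baseline.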

[12] = ATG_TGFb_CIS: Attagene CIS-FACTORIAL HepG2 Assay for human Transforming Growth Factor (TGF) (AID 2282967); details: HepG2 Attagene CIS TGFb reporter, mRNA transcription; actives raise or lower the signal
How it was run: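 HepG2 cells transiently transfected with cis-promoter-driven multiplexed reporter units; 24 h compound exposure. Reporter mRNA measured by RT-PCR, 6-FAM labeling, HpaI digestion and capillary electrophoresis; bidirectional fit versus DMSO baseline.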

[13] = ATG_VDRE_CIS: Attagene CIS-FACTORIAL HepG2 Assay for human Vitamin D Receptor Element (VDRE) (AID 2282968); details: HepG2 VDRE cis-reporter transcription, actives raise or lower the signal
How it was run: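 Transfected HepG2 reporter cells, chemical treatment 24 h. RNA isolated, cDNA amplified with reporter-specific primers, products analysed by capillary electrophoresis. Endpoint fitted in both directions versus DMSO.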

[14] = molecular target: Nuclear receptor subfamily 1 group I member 3 (Homo sapiens) (UniProt Q14994); experiment: ATG_CAR_TRANS: Attagene TRANS-FACTORIAL HepG2 Assay for human Constitutive Androstane Receptor (CAR) (AID 2282969; active = hit-call score of the fitted dose curve at least 0.9, where 1 is the maximum;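 also: activators raise reporter mRNA above DMSO so AC50 marks induction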); details: HepG2 Attagene TRANS-FACTORIAL CAR reporter
How it was run: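 Steps: transient transfection of HepG2 with multiple GAL4-UAS reporter units; 24 h compound incubation; RNA isolation, RT-PCR, 6-FAM primer extension, HpaI digest; capillary electrophoresis. Gain-of-signal relative to DMSO negative control.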

[15] = molecular target: Estrogen receptor (Homo sapiens) (UniProt P03372); experiment: ATG_ERa_TRANS: Attagene TRANS-FACTORIAL HepG2 Assay for human Estrogen Receptor alpha (ERa) (AID 2282970; active = hit-call score of the fitted dose curve at least 0.9, where 1 is the maximum); details: HepG2 Attagene TRANS ERa GAL4 reporter, mRNA
How it was run: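 One of 30 multiplexed endpoints from a HepG2 TRANS system, this one reports ERa-Gal4-driven reporter mRNA. Transcripts were quantified 24 hours post-dosing by fluorescent RT-PCR and capillary electrophoresis, with activity scored as induction over DMSO.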

[16] = molecular target: Steroid hormone receptor ERR1 (Homo sapiens) (UniProt P11474); experiment: ATG_ERRa_TRANS: Attagene TRANS-FACTORIAL HepG2 Assay for human Estrogen-Related Receptor alpha (ERRa) (AID 2282971; active = hit-call score of the fitted dose curve at least 0.9, where 1 is the maximum); details: HepG2 Attagene TRANS reporter, ERRa transactivation
How it was run: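 HepG2 cells transiently transfected with multiplexed GAL4-UAS reporter units reading chimeric ERRa-Gal4 activity; 24 h compound exposure. Reporter mRNA measured by RT-PCR, 6-FAM labelling, HpaI digest and capillary electrophoresis; gain of signal fitted versus DMSO baseline.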

[17] = molecular target: X-box-binding protein 1 (Homo sapiens) (UniProt P17861); experiment: ATG_Xbp1_CIS: Attagene CIS-FACTORIAL HepG2 Assay for human X-box Binding Protein 1 (XBP1) (AID 2282972); details: HepG2 XBP1 cis-element reporter, Attagene multiplex; actives raise or lower the signal
How it was run: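 Reporter transcripts were quantified by RT-PCR with fluorescent primer extension and capillary electrophoresis after 24 h chemical exposure. Cells: transiently transfected HepG2 carrying cis-regulated reporter constructs; data fitted bidirectionally relative to DMSO.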

[18] = molecular target: Androgen receptor (Homo sapiens) (UniProt P10275); experiment: ATG_AR_TRANS: Attagene TRANS-FACTORIAL HepG2 Assay for human Androgen Receptor (AR) (AID 2282973; active = hit-call score of the fitted dose curve at least 0.9, where 1 is the maximum); details: HepG2 Attagene TRANS-FACTORIAL AR reporter transcription
How it was run: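 HepG2 cells transiently transfected with multiplexed GAL4-UAS reporter units and chimeric NR-Gal4 fusion; 24 h compound exposure. Reporter mRNA measured by RT-PCR, 6-FAM labelling, HpaI digestion and capillary electrophoresis; gain-of-signal fitted relative to DMSO baseline.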

[19] = ATG_M_19_TRANS: Attagene TRANS-FACTORIAL HepG2 Assay for M19 Transcription Factor (Internal Marker) (AID 2282974; active = hit-call score of the fitted dose curve at least 0.9, where 1 is the maximum); details: HepG2 Attagene TRANS-FACTORIAL M19 internal marker reporter
How it was run: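 Cells: human HepG2, transiently transfected with multiplexed reporter transcription units. Exposure: 24 h. Detection: RT-PCR of reporter mRNA with capillary electrophoresis. Analysis: gain-of-signal vs DMSO.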

[20] = ATG_Sox_CIS: Attagene CIS-FACTORIAL HepG2 Assay for human SRY-box transcription factor (SOX) (AID 2282960); details: HepG2 Attagene cis-factorial SOX reporter, mRNA; actives raise or lower the signal
How it was run: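 Transient MRTU transfection of HepG2; 24 h compound incubation; TriZol RNA, oligo(dT) RT, PCR, 6-FAM primer extension, HpaI cut, CE. Bidirectional fit, DMSO = baseline.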

Measured: AC50

Chain of Estrogen receptor (Homo sapiens) (P03372 whole entry, looked up, the tested form may be a part): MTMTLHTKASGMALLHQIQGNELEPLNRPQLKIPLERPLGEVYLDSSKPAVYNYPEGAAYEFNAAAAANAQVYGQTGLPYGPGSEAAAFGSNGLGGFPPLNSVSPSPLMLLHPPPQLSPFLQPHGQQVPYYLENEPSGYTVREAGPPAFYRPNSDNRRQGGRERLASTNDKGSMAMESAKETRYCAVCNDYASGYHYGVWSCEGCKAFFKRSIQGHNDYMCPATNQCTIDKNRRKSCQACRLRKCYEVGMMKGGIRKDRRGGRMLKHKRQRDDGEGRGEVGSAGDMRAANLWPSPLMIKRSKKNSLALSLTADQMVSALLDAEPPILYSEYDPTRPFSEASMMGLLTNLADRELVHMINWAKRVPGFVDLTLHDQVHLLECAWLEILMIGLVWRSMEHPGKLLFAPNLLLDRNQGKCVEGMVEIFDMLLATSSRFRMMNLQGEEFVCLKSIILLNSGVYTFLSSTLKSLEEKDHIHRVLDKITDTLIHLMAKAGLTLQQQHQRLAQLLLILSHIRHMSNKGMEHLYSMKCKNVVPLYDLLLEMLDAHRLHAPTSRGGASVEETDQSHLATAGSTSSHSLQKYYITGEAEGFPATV
Chain of Signal transducer and activator of transcription 3 (Homo sapiens) (P40763 whole entry, looked up): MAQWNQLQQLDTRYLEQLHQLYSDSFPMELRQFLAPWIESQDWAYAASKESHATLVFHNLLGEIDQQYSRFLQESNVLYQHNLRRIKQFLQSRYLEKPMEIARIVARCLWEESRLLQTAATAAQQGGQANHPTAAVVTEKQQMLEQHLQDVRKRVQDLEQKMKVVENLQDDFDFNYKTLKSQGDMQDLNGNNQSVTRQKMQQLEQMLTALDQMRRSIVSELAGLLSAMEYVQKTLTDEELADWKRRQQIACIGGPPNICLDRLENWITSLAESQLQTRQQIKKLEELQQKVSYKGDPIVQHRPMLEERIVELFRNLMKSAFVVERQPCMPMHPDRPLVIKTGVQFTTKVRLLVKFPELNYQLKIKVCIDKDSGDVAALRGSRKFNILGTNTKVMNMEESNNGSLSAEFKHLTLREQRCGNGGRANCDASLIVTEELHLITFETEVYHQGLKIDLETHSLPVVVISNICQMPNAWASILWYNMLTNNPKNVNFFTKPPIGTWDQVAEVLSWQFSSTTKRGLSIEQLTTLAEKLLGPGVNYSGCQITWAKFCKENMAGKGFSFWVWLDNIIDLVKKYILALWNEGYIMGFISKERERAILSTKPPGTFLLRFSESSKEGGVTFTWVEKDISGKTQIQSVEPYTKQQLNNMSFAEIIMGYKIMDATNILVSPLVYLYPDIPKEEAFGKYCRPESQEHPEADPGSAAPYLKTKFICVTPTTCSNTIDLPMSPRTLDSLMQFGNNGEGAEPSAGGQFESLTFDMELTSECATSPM
Chain of Transcription factor Sp1 (Homo sapiens) (P08047 whole entry, looked up): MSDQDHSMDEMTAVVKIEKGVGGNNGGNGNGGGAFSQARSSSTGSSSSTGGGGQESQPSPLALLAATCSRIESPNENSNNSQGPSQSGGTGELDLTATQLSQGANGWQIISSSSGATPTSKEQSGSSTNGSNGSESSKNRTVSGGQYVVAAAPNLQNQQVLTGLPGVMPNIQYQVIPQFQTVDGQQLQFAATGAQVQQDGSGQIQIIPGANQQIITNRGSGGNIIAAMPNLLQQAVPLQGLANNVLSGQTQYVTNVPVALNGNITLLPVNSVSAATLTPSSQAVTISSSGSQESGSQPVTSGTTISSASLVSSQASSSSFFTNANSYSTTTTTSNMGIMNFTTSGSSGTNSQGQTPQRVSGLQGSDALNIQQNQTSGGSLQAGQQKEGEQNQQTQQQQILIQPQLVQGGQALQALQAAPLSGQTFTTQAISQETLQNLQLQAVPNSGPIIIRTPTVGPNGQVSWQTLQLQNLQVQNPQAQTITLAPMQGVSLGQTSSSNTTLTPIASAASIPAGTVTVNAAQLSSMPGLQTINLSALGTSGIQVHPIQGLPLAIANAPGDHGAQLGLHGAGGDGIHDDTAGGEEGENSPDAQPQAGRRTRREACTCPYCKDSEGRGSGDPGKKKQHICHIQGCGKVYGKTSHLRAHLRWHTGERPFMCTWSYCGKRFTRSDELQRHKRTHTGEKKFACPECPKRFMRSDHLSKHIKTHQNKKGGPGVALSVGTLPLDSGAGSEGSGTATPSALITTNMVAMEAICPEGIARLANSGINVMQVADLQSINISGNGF
Chain of Nuclear receptor subfamily 1 group I member 3 (Homo sapiens) (Q14994 whole entry, looked up, the tested form may be a part): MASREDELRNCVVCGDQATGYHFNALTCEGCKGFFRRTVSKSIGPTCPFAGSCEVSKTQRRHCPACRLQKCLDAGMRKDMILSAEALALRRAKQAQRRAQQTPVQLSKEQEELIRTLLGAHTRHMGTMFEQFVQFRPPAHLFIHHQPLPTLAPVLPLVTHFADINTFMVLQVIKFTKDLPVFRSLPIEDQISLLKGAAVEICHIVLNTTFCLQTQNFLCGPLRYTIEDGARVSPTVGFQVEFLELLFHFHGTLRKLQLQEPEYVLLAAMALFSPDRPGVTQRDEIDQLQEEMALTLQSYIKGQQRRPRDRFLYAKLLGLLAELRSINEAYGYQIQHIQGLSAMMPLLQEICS
Chain of Steroid hormone receptor ERR1 (Homo sapiens) (P11474 whole entry, looked up, the tested form may be a part): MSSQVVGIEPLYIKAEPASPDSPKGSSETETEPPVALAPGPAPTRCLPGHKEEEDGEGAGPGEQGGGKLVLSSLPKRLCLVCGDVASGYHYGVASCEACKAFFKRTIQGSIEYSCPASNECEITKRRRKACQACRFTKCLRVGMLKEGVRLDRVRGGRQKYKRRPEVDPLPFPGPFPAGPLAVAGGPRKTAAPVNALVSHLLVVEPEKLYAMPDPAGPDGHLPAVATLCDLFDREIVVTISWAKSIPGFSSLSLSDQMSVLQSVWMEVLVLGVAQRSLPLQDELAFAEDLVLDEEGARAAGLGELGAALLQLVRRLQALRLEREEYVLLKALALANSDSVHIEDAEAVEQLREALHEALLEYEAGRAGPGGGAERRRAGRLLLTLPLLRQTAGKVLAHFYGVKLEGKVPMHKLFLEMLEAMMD
Chain of X-box-binding protein 1 (Homo sapiens) (P17861 whole entry, looked up): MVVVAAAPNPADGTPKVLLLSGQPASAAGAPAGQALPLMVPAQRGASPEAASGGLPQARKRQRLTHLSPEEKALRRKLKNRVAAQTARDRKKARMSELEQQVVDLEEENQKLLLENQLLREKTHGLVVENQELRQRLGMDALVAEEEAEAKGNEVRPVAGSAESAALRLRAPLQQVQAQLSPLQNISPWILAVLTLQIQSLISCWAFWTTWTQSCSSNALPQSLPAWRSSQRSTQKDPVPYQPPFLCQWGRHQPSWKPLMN
Chain of Androgen receptor (Homo sapiens) (P10275 whole entry, looked up, the tested form may be a part): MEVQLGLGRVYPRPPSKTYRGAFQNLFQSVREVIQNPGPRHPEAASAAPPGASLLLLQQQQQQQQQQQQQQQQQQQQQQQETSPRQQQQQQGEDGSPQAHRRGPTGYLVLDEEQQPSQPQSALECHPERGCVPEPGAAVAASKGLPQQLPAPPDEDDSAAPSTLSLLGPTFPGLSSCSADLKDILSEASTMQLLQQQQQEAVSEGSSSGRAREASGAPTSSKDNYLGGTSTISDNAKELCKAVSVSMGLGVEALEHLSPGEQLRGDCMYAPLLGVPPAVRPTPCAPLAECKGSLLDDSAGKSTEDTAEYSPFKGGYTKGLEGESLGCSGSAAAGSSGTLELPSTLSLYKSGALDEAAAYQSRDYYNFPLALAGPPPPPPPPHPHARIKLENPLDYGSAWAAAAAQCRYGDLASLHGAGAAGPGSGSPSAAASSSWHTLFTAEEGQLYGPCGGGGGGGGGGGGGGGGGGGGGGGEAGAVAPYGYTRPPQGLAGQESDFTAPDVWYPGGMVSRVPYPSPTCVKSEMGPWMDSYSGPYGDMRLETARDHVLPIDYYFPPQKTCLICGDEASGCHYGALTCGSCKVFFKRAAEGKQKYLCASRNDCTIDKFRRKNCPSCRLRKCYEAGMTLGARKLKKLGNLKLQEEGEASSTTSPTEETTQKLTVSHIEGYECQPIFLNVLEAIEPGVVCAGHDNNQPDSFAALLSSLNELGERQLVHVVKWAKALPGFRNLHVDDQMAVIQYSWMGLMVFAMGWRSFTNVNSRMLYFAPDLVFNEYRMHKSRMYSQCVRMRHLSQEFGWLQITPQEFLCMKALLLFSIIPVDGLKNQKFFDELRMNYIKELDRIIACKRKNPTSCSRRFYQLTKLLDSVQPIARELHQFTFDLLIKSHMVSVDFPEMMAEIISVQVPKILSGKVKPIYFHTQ
Chain of Paired box protein Pax-6 (Homo sapiens) (P26367 whole entry, looked up): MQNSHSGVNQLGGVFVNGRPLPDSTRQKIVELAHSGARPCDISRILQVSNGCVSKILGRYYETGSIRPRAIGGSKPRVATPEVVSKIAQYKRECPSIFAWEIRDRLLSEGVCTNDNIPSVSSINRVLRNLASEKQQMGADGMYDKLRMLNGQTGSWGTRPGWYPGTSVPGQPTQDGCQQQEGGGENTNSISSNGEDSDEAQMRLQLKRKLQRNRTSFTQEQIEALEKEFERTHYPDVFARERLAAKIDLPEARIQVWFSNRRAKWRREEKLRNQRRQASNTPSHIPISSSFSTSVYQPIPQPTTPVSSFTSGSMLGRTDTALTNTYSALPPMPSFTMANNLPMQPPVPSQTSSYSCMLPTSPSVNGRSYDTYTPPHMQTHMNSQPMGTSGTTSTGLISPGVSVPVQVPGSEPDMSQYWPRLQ

OCC(F)(F)OC(F)(F)C(F)(F)OC(F)(F)C(F)(F)OC(F)(F)F
active: [15] 6.04 µM and 4.34 µM
not listed: [20]
inactive: all other assays above

ClC(Cl)c1ccccc1
not listed: [15] | [18] | [20]
inactive: all other assays above

C=CC(=O)OCC(F)(F)C(F)F
active: [10] 89.3 µM | [13] 90.3 µM
not listed: [14] | [15] | [19] | [20]
inactive: all other assays above

CCCCc1ccccc1
not listed: [11] | [14] | [16] | [18]
inactive: all other assays above

O=[N+]([O-])c1ccccc1
active: [15] 19.8 µM
not listed: [1] | [11] | [13] | [14] | [16] | [18] | [19]
inactive: all other assays above

CCOP(=O)(O)C(N)=O
active: [3] 47.9 µM
not listed: [5] | [11] | [16] | [18]
inactive: all other assays above

CC(O)C(F)(F)C(F)(F)F (stereo not given)
not listed: [11] | [20]
inactive: all other assays above
